For experiment [1], the system named is Proto-oncogene tyrosine-protein kinase receptor Ret (Homo sapiens), P07949 [Y791F]. To be noted: at 1 µM.
Experiment [2] has as its target Macrophage-stimulating protein receptor (Homo sapiens) (UniProt Q04912). To be noted: at 0.1 µM.
Experiment [3] has the same target. To be noted: at 1 µM.
In experiment [4] the target is Proto-oncogene tyrosine-protein kinase ROS (Homo sapiens) (UniProt P08922). To be noted: at 0.1 µM.
For experiment [5] the target is unchanged. To be noted: at 1 µM.
The target of experiment [6] is Proto-oncogene tyrosine-protein kinase Src (Homo sapiens) (UniProt P12931). To be noted: at 0.1 µM.
The target is the same in experiment [7]. To be noted: at 1 µM.
In experiment [8] the target is Tyrosine-protein kinase Srms (Homo sapiens) (UniProt Q9H3Y6). To be noted: at 0.1 µM.
Experiment [9] has the same target. To be noted: at 1 µM.
In experiment [10] the target is Tyrosine-protein kinase SYK (Homo sapiens) (UniProt P43405). To be noted: at 0.1 µM.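 Further: reported percentages are mean inhibition values for SYK.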

Proto-oncogene tyrosine-protein kinase receptor Ret (Homo sapiens), P07949 [Y791F], sequence (P07949 whole entry Y791F): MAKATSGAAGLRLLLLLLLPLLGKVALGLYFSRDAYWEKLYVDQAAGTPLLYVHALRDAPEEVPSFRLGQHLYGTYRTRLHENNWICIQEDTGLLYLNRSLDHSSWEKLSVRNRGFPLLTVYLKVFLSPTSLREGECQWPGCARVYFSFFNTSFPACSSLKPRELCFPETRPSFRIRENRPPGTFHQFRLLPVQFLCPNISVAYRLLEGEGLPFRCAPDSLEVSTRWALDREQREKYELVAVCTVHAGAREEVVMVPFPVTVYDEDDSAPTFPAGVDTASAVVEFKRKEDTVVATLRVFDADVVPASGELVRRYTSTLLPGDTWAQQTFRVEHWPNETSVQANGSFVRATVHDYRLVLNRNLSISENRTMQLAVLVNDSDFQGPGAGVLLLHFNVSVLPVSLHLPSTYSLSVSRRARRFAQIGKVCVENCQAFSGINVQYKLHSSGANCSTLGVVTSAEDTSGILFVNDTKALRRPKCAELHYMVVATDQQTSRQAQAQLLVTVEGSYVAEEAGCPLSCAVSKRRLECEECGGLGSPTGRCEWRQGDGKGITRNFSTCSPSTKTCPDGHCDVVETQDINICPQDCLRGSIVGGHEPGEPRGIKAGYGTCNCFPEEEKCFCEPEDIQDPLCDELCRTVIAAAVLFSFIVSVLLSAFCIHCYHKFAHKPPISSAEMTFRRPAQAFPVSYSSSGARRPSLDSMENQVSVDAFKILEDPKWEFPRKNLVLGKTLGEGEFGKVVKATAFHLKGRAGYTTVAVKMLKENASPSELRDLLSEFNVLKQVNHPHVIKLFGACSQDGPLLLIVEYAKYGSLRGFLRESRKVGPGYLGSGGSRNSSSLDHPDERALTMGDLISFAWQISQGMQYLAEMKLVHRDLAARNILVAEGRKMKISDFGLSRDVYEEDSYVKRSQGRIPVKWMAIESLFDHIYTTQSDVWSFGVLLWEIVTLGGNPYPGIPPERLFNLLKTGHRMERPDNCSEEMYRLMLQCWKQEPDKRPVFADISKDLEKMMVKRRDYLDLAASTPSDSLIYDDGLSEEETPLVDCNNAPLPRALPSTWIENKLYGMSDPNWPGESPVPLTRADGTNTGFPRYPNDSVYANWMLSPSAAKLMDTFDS
Proto-oncogene tyrosine-protein kinase ROS (Homo sapiens), sequence (P08922 whole entry): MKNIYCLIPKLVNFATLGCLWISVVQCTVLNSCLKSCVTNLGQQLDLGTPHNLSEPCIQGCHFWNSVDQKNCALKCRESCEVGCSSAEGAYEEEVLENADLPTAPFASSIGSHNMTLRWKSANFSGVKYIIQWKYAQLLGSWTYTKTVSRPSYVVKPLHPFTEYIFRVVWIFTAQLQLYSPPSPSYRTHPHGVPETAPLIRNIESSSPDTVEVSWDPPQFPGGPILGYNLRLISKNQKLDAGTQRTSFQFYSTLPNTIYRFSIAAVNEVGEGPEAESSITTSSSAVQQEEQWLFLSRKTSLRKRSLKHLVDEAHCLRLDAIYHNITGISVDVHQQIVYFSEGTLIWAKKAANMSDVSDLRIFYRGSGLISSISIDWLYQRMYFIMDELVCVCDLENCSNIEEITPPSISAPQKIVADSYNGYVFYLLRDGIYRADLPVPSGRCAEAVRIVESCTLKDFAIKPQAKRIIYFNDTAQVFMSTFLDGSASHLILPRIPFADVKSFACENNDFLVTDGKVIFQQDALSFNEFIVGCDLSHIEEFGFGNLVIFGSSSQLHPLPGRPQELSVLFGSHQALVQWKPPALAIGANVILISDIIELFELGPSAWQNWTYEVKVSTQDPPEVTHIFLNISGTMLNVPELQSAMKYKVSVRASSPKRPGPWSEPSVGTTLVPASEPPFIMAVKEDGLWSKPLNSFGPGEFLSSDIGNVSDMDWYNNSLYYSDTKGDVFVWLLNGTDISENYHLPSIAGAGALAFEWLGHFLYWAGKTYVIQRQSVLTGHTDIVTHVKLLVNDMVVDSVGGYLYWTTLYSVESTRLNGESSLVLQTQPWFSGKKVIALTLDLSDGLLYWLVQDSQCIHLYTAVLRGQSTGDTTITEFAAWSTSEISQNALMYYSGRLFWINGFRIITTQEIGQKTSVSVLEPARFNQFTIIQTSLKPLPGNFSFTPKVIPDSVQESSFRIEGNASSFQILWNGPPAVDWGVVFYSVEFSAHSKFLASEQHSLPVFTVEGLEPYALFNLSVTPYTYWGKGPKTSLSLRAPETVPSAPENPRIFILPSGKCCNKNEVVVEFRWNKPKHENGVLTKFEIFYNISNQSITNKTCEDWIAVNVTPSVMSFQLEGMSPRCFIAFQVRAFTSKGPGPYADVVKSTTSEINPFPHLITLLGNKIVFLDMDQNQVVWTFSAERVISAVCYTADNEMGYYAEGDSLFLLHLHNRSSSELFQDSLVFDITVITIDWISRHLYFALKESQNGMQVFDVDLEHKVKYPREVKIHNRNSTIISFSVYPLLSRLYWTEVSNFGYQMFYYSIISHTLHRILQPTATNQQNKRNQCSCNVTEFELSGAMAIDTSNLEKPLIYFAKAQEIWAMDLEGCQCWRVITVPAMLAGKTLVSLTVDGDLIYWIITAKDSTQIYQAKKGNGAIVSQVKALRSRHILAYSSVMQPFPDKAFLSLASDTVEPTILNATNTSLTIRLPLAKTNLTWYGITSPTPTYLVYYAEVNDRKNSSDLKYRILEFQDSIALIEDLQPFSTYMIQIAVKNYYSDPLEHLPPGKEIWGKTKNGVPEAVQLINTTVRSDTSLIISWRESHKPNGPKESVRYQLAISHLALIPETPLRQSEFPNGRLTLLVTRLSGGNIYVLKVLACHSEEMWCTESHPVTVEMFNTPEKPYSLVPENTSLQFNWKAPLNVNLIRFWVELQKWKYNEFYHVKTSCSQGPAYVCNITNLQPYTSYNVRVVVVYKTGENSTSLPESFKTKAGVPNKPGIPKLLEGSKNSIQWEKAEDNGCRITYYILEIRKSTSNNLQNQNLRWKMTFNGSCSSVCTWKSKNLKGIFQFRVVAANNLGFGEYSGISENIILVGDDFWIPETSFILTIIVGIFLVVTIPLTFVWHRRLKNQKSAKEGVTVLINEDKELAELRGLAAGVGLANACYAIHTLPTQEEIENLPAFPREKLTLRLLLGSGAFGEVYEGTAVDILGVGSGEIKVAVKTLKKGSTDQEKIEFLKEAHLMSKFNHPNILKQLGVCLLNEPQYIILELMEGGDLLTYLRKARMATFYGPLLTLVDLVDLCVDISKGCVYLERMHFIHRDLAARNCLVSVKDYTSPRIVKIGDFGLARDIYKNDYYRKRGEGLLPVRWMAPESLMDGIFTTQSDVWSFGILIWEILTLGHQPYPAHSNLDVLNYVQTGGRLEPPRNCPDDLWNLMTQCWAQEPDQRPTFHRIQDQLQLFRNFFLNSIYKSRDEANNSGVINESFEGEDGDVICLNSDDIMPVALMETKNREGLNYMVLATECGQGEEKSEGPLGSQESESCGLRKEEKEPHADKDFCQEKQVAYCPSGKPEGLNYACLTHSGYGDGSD
Macrophage-stimulating protein receptor (Homo sapiens), sequence (Q04912 25-304 limits assumed): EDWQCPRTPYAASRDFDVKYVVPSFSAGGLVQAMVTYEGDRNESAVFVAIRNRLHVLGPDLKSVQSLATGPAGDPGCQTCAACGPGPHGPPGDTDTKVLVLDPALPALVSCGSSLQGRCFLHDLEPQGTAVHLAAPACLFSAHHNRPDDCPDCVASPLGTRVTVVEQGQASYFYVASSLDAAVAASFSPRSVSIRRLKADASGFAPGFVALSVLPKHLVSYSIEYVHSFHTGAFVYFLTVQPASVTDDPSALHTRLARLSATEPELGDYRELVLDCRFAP
Macrophage-stimulating protein receptor (Homo sapiens), sequence (Q04912 310-1400 limits assumed): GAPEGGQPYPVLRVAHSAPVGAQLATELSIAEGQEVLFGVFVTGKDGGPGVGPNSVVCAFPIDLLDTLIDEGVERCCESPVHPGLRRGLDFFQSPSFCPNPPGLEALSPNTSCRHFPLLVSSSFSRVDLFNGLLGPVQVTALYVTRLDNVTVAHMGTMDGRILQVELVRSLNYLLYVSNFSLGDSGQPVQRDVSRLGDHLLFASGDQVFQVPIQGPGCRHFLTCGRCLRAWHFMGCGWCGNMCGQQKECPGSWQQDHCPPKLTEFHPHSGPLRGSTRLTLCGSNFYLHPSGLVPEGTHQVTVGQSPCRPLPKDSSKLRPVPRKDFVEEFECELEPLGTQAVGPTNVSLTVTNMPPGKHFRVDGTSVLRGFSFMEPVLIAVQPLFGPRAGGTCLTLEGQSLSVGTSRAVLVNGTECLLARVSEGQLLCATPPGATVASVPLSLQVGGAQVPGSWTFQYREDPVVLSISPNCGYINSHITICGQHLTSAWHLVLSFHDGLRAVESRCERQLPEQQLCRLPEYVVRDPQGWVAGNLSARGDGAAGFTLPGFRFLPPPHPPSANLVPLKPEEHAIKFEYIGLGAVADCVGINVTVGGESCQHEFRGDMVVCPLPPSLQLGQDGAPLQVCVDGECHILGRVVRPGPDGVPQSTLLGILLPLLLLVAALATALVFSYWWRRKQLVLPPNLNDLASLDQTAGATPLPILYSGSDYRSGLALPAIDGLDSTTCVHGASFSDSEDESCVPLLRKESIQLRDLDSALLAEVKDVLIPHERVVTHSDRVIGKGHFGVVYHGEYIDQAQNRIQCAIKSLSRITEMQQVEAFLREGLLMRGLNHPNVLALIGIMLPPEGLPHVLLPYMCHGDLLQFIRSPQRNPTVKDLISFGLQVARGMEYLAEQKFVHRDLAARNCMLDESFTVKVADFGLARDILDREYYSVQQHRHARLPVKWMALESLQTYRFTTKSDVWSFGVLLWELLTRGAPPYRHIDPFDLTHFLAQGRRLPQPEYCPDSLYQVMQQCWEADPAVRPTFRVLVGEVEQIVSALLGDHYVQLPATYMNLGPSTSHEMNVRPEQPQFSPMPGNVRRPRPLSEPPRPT

On to `Nc1nccc(C#Cc2cncnc2Nc2ccc(OCc3cccc(F)c3)c(Cl)c2)n1`, for which the inhibition (in general, the drop in the measured response relative to a control, in per cent) in [1] was 10.5%; in [2], -0.99%; in [3], 9.09%; in experiment [4], 7.35%; in experiment [5] it was 16.2%; in [6], 0.36%. Further, the inhibition in [7] was 7.62%; in [8] it was 0.29%; in experiment [9], -3.68%; in [10], -6.1%.
Turning to `CN(C)C(=O)O[C@@H]1CN[C@@H](C#Cc2cc3ncnc(Nc4ccc(OCc5cccc(F)c5)c(Cl)c4)c3s2)C1`, the inhibition in experiment [1] is 0.86%; in [2] it was -3.14%; in [3], -2.46%; in experiment [4], 1.04%; in experiment [5], 4.92%; in [6], 3.94%. The inhibition in experiment [7] is 3.62%; in [8] it was -1.8%; in experiment [9], -0.67%; in experiment [10] it was 6.58%.
For the compound `COc1cc(/C=N/Nc2ncnc3c2cnn3C(C)C)ccc1O`, the inhibition in [1] was 78.1%; in experiment [2], 8.98%; in [3], 17.9%; in experiment [4], 11.9%; in [5], 37.5%; in [6], 20.8%. Besides, the inhibition in [7] was 72.7%; in experiment [8], 1.16%; in experiment [9], 4.98%; in experiment [10], -1.05%.
`Cc1cc(O)cc(C)c1/C=C/c1cncc(C(=O)N(C)C)c1`: the inhibition in experiment [1] came out at 11.9%; in [2], 4.1%; in experiment [3] it was 11%; in experiment [4] it was 3.04%; in [5] it was 7.84%; in [6], 1.66%. Besides, the inhibition in [7] was 7.43%; in [8], 0.98%; in experiment [9], 1.27%; in experiment [10] it was -1.67%.
`COc1cc2ncn(-c3cc(OCc4ccccc4S(C)(=O)=O)c(C#N)s3)c2cc1OC`: the inhibition was 59.1% in [1]; -3.29% in experiment [2]; 8.3% in [3]; 27.4% in experiment [4]; 68.7% in experiment [5]; 3.54% in experiment [6]. The inhibition in [7] was 50.1%; in experiment [8], 2.07%; in experiment [9], 26.9%; in experiment [10], -8.27%.
Take `O=C1Nc2ccc(-c3cccnc3)cc2C1=Cc1cc(Br)c(O)c(Br)c1`: the inhibition is 1.19% in experiment [1]; -1.31% in experiment [2]; 8.32% in [3]; 8.46% in experiment [4]; 18.3% in [5]; 2.96% in experiment [6]. In addition, the inhibition was 12.1% in experiment [7], 12.3% in experiment [8], 57.9% in [9] and -3.33% in experiment [10].
As for `Nc1ccc(C#Cc2cncnc2Nc2ccc(OCc3cccc(F)c3)c(Cl)c2)cc1`, the inhibition in experiment [1] was determined as 4.06%; in [2] it was 7.87%; in experiment [3] it was 1.71%; in [4], 1.61%; in experiment [5], 3.55%; in experiment [6], 5.95%. Moreover, the inhibition is 3.71% in experiment [7], -2.09% in experiment [8], -0.77% in experiment [9] and -0.35% in experiment [10].
Take `C[C@@H](Oc1cc(-n2cnc3ccc(OCC4CCN(C)CC4)cc32)sc1C(N)=O)c1ccccc1C(F)(F)F`: the inhibition in [1] was 18.4%; in experiment [2] it was -0.38%; in experiment [3], 9.36%; in [4] it was 0.2%; in experiment [5], 7.21%; in [6], -1.27%. The inhibition turned out to be 21.3% in [7], 1.72% in experiment [8], 2.5% in experiment [9] and 0.48% in experiment [10].
Take `N#Cc1cccc(Nc2nccc(-c3cnn4ncccc34)n2)c1`: the inhibition in experiment [1] was 37.3%; in [2], -3.06%; in experiment [3] it was 15.6%; in experiment [4], 32.1%; in [5], 74.2%; in [6], 14.3%. Also, the results for the inhibition in [7], in [8] and in [9] were 66%, 1.1% and 14.7%, respectively.
Regarding `CN(c1ccc(NC(=O)Nc2ccc(OC(F)(F)F)cc2)cc1)c1ccnc(Nc2cccc(S(N)(=O)=O)c2)n1`, the inhibition in experiment [1] was 92.1%; in [2], 54.3%; in experiment [3], 90.5%; in experiment [4], 15.2%; in experiment [5], 66.9%; in [6] it was 41.9%. The inhibition in experiment [7] is 86.5%; in experiment [8] it was 0.09%; in [9], 14.3%; in experiment [10], -1.49%.
In the case of `NS(=O)(=O)c1cccc(-c2cc3ccncc3cc2OCc2ccccc2)c1`, the inhibition in experiment [1] was 18%; in experiment [2], 3.72%; in experiment [3] it was -2.44%; in [4], 10.8%; in experiment [5], 17.1%; in experiment [6] it was 5.87%. The inhibition in experiment [7] is 11.2%; in [8], -1.16%; in experiment [9], -2.93%; in [10], -6.65%.
For the compound `Cc1ccc(C(=O)NC2CC2)cc1-c1ccc2[nH]ncc2c1`, the inhibition in experiment [1] was -0.71%; in experiment [2], -3.31%; in experiment [3], -6.03%; in [4] it was 0.92%; in experiment [5], 1.49%; in experiment [6], -6.61%. In addition, the inhibition in experiment [7] is -7.08%; in [8], -1.77%; in [9], 0.94%; in experiment [10] it was -1.71%.
For `CC(C)c1ccc(Nc2nccc(-c3cnn4ncccc34)n2)cc1`, the inhibition in experiment [1] came out at 13.4%; in experiment [2], 1.98%; in experiment [3] it was 16.8%; in [4], 19.2%; in [5], 62.4%; in experiment [6], 1.55%. The inhibition in experiment [7] was 13.4%; in [8] it was 1.68%; in experiment [9], 3.15%; in experiment [10], -6.64%.
As to `Cc1nc(-c2ccccc2)n2nc(NCCCN3CCOCC3)ncc12`, the inhibition in experiment [1] is 4.86%; in experiment [2] it was 2.7%; in experiment [3], -3.01%; in [4], 4.45%; in experiment [5], 2.41%; in [6], 6.46%. Moreover, the inhibition in experiment [7] is 6.81%; in [8] it was 2.65%; in [9], 2.27%; in experiment [10], 1.44%.
For `COc1cc2ncnc(Nc3ccc4c(cnn4Cc4ccccc4)c3)c2cc1OC`, the inhibition in [1] is 40%; in [2], 3.2%; in experiment [3], 2.02%; in experiment [4], 6.51%; in experiment [5], 4.63%; in experiment [6], 10.1%. Further, the inhibition in experiment [7] was determined as 41.8%; in experiment [8] it was 0.35%; in [9], 4.63%; in experiment [10], 4.44%.
With `COc1ccc2ncnc(Nc3ccc(OCc4ccccc4)cc3)c2c1`, the inhibition was 11.5% in experiment [1]; 2.03% in experiment [2]; 4.46% in [3]; 1.06% in experiment [4]; 3.14% in experiment [5]; 2.84% in experiment [6]. The inhibition is 8.82% in [7], -1.19% in experiment [8], 0.6% in experiment [9] and -3.74% in experiment [10].
Consider `C[C@@H](Oc1cc(-n2cnc3ccc(OC[C@@H](O)CO)cc32)sc1C(N)=O)c1ccccc1Cl`, for which the inhibition is 10.8% in [1]; -4.17% in [2]; 6.85% in [3]; 1.32% in [4]; 11.6% in experiment [5]; 3.67% in experiment [6]. Moreover, the inhibition in experiment [7] is 5.14%; in [8] it was 0.51%; in [9], 2.19%; in [10] it was 1.72%.
For `Nc1nccc(-c2c(-c3ccc(F)cc3)ncn2CCCN2CCOCC2)n1`, the inhibition in experiment [1] was 24.9%; in experiment [2], -1.76%; in experiment [3], 2.17%; in experiment [4], 5.06%; in experiment [5], 5.81%; in experiment [6], -0.33%. For the same compound, the inhibition in experiment [7] is 8.77%; in experiment [8], -1.41%; in [9] it was 1.12%; in experiment [10], -6.28%.
`Cc1cc(Cl)cc2c1NC(=O)C2=NNc1ccc(S(N)(=O)=O)cc1`: the inhibition in [1] was 11%; in [2], 0.92%; in [3], 0.34%; in [4] it was 2.22%; in [5], 3.14%; in [6] it was 5.04%. The inhibition is 5.85% in experiment [7], -1.17% in [8], -2.07% in experiment [9] and -4.26% in experiment [10].
Turning to `COC(=O)c1cncc(/C=C/c2c(C)cc(O)cc2C)c1`, the inhibition in experiment [1] was 15.2%; in [2], -3.36%; in [3] it was 7.09%; in experiment [5], 6.7%; in [6], 11.8%; in experiment [7], 38.2%. The inhibition in experiment [8] was 0.39%; in experiment [9], 12.7%; in experiment [10] it was -5.74%.
